# Compound activity from PubChem.
# Lassa entry inh = inhibitors of Lassa virus binding or cell entry; Lassa virus pseudotype entry inhibition, cell reporter; Potency, µM (titrated, usually from 37.9 µM), without a hit: at the highest dose activity change, negative = inhibition, most hits filed as inhibitors; 1.2% of 300,000 active; AID 540256; calls by dose curve; tested in HEK293 cells; note: potency is the fitted concentration of half-maximal effect; nearly all actives have a fitted effect of over 50% in size
# HCV inh = HCV inhibition. Huh7.5.1 HCVcc-Cre infection, luciferase reporter, 44 h. AID 651820. 3.4% of 340,000 active. Potency, µM (doses to about 41.8 µM), for the others: at the top dose activity change, negative = inhibition, actives largely listed as inhibitors; note: potency is the fitted concentration of half-maximal effect
#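 Whole-lifecycle infectious HCVcc-Cre system; cells 1,000/well, compound then virus (~0.5 moi) added 4 h after plating, 44 h culture. Luciferase read 15 sec following 15 min substrate incubation, room temp.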
# HCMV inh = inhibitors of human cytomegalovirus | activity change, negative = inhibition, % at 57.5 µM | HFF cells, HCMV-luciferase reporter, 72 h; stronger effect = lower value | 4.5% of 410,000 active; in the data active = activity change below about -60%; inconclusive = no clear call, values can overlap the other calls; inactive = above about -39%
#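 HFF cells seeded 16 h at 37C, treated with compounds, infected with luciferase-reporter HCMV at MOI 1 PFU/cell; luciferase read at 72 h post infection, normalized to buffer-only and Salinomycin controls.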
# Pf growth 48h = P. falciparum growth inhibition at 48 hours (one generation). P. falciparum luciferase growth in erythrocytes, 48 h. Potency, µM (doses to about 28.7 µM), inactives show top-dose activity change, negative = inhibition, most hits filed as inhibitors. 5.9% of 310,000 active. AID 504832; note: potency is the fitted concentration of half-maximal effect
#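 In quantitative HTS format, infected erythrocytes bearing luciferase-reporter parasites were treated for a single generation at 37 C. Luminescence after adding detection reagent served as the growth measure.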
# Pf growth 96h = P. falciparum growth inhibition at 96 hour, primary screen for plastid delayed-death inhibitors. P. falciparum luciferase reporter growth, 96 h. Potency, µM (series often up to 28.7 µM), for inactives: at the top dose activity change, negative = inhibition, actives largely listed as inhibitors. 6.9% of 320,000 active; note: potency is the fitted concentration of half-maximal effect
#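 Plates of compound plus infected erythrocytes (2% hematocrit, 0.05% parasitemia final) incubate 96 hours, 37 C, 5% CO2. Detection reagent added; reduced luminescence from the parasites' luciferase reporter flags inhibition.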
# MARV entry inh = inhibitors of Marburg virus binding or cell entry; 1.8% of 300,000 active; Marburg virus pseudotyped entry inhibition, cell reporter; Potency, µM (series often up to 37.8 µM), for the others: at the top dose activity change, negative = inhibition, hits mostly inhibitors; calls by dose curve; tested in HEK293 cells; note: potency is the fitted concentration of half-maximal effect
# * marks the source's active call; other numbers are inactive results; ? = inconclusive; / = no result shown; [ ] = remark or other dose. Shown are actives, neighbours in structure and some others; about 14% of the full set was active somewhere. Unless noted, calls come from the whole dose curve; as a rule, active = well fitted inhibition curve with a large enough effect; inconclusive = small, poorly fitted or top-dose-only effect, or another doubt; inactive = no such curve, though single readings can be large or run the other way. % is set by controls: 0 for no effect and ±100 for the full control effect.
SMILES,Lassa entry inh,HCV inh,HCMV inh,Pf growth 48h,Pf growth 96h,MARV entry inh
CCOc1cccc(-c2cc(-c3n[nH]c(=S)n3CC)c3ccccc3n2)c1,-21%,-24%,-25,13µM*,12µM*,-4%
COc1ccc(C2CC(=O)c3sc(NC(C)=O)nc3C2)cc1 (configuration not stated),-7%,13%,-70*,?,?,?
CCCOc1ccc([C@@H]2C3CN(C(=O)OCC)CC=C3C(C#N)=C(N)C2(C#N)C#N)cc1OC (some centres not stated),10µM*,-20%,-21,5.9µM*,/,0%
COc1ccc(N2CCC(CNC(=S)Nc3cccc(OC)c3)C2)cc1 (configuration not stated),-4%,-6%,-18,?,-3%,2%
Cc1cc(S(=O)(=O)NCc2ccco2)c(C)s1,15%,26%,10,5%,7.4µM*,-2%
O=c1cc(-c2ccccc2)[nH]c2ccccc12,-6%,-26%,-76*,1.5µM*,2%,?
N#Cc1ccc(C(=O)N2CCC3CC2c2cc(N4CCCCC4)ccc23)cc1 (configuration not stated),/,/,-15,/,/,/
COc1cccc(C(Nc2ccccc2)c2ccc3ccc(C)nc3c2O)c1 (configuration not stated),/,/,-36,/,/,/
CCN(CC)CCCn1c(C)cc2c(c1=O)C(c1ccc(OC)c(OC)c1OC)C(C#N)=C(N)O2 (configuration not stated),5%,12%,-31,?,0.93µM*,9%
CCc1ccc(C2Sc3ccccc3NC3=C2C(=O)c2ccccc23)cc1 (configuration not stated),?,/,-85*,/,/,?
CN(c1ccccc1)S(=O)(=O)c1ccc(C(=O)Nc2cccc(S(=O)(=O)N3CCOCC3)c2)cc1,/,/,-95*,/,/,/
COc1ccc(C(=O)C[n+]2ccc3ccccc3c2C)cc1,13%,21%,65,?,?,7%[46.1 µM]
COc1cccc(NC(=O)CSc2nc3ccccc3c(=O)n2CCCC(=O)NCC2CCCO2)c1 (configuration not stated),/,-12%,-5,?,9.3µM*,/
Cc1cccc(S(=O)(=O)NC(=O)C2(C)CCN2C(=O)C2(c3ccc(Cl)cc3)CCC2)c1 (configuration not stated),/,/,-33,/,/,/
CCN(CC)S(=O)(=O)c1cccc(C(=O)Nc2ccc(S(=O)(=O)NC3=NCCCCC3)cc2)c1,-10%[46.1 µM],6%,-62*,?,6.6µM*,-27%
COc1ccccc1N1CCN(C2CC(=O)N(c3cccc(Br)c3)C2=O)CC1 (configuration not stated),7%[46.1 µM],15%,-6,8%,6%,?
CN1C(=O)C(C2(O)C(=O)Nc3ccccc32)c2ccccc21 (configuration not stated),/,/,4,/,/,/
CCC(=O)Nc1ccc2c(c1)Cc1cc([N+](=O)[O-])ccc1-2,?,-21%,-86*,/,/,-6%
CCOc1ccccc1NC(=O)C(=O)c1cc(C)n(-c2cccc(C)c2C)c1C,0%[46.1 µM],/,-7,/,/,?
COC(=O)c1ccccc1NC(=O)CSc1nc2nc(C)cc(C)n2n1,13%[46.1 µM],/,-1,/,/,-4%[46.1 µM]
C[C@@H]1CN([C@H](C)CO)C(=O)CCCn2nncc2CO[C@H]1CN(C)Cc1ccc2cccnc2c1,/,/,1,/,/,/
Cc1c(C)n(CCN(C)C)c2ccc(C(=O)OCCN(C)C)cc12,/,11µM*,-10,?,45%,/
Oc1cccc(C(Nc2nccs2)c2ccc3cccnc3c2O)c1 (configuration not stated),?,?,-93*,3.3µM*,?,?
O=C(C1=C[C@@H](c2ccc(C(F)(F)F)cc2)C[C@@H](OCc2ccc(CO)cc2)O1)N1CCOCC1,/,-10%,-4,?,?,/
CN(CC(=O)Nc1ccc(F)cc1)C(=O)CN1C(=O)c2cccc([N+](=O)[O-])c2C1=O,8%,20%,-7,-11%,?,-8%
O=C(NC1CCCCC1)N1CCN(c2ccc(Cl)cc2)CC1,?,?,-27,?,1.9µM*,-18%[46.1 µM]
CC1CCCC(C)N1C(=O)COC(=O)c1cc(=O)[nH]c2ccccc12 (configuration not stated),1%[46.1 µM],?,36,/,/,23%[46.1 µM]
